MARV entry inh: Marburg virus entry inhibition | Marburg virus pseudotype entry/binding inhibition, cell-based | Potency, µM (series often up to 49.2 µM), inactives show at the highest dose activity change, negative = inhibition, actives largely listed as inhibitors | 6.5% of 18,000 active
Lassa entry: inhibitors of Lassa virus binding or entry into cells; Lassa virus pseudotyped entry inhibition, cell-based qHTS; Potency, µM (doses to about 49.2 µM), for inactives: at the top dose activity change, negative = inhibition, most hits filed as inhibitors; 4.1% of 18,000 active; AID 720533
Numbers without * were called inactive; ? = inconclusive; . = no result shown; ! = not confirmed by another sample; [ ] = dose if it differs, or a comment. Most compounds without a hit are left out; they make up all but 8.6% or so of the library. Calls follow the shape of the full dose curve; tested in HEK293 cells. % is scaled to controls: 0 for no effect and ±100 for the full control effect; potency is read from the fitted curve at half-maximal effect.

SMILES	MARV entry inh	Lassa entry
c1ccc(-c2nc(-c3cccc4ccccc34)c(Nc3ccc4ccccc4c3)o2)cc1	4%	1%
O=C(NN=C1C[C@@H](O)[C@H](O)[C@H]2[C@@H]3C(=O)N(C4CCCCC4)C(=O)[C@@H]3CC[C@H]12)OCc1ccccc1	?	-10%[8.59 µM]
CN(C)CCN1C(=O)c2ccccc2N(C)c2ccccc21	35µM*!	?
COc1cc(/C=C/C(=O)N2CCN(CC(=O)N3CCCC3)CC2)cc(OC)c1OC	12%	-12%
COC(=O)N[C@H](C(C(=O)OC)=C(C)NCc1ccccc1)c1cccc(C)c1	15%[8.59 µM]	.
O=C(OC1Cc2c(O)cc(O)cc2OC1c1cc(O)c(O)c(O)c1-c1c(C2Oc3cc(O)cc(O)c3CC2OC(=O)c2cc(O)c(O)c(O)c2)cc(O)c(O)c1O)c1cc(O)c(O)c(O)c1 (stereo unspecified)	11µM*	-2%
C=CCOC(=O)N[C@H](C(C(=O)OC)=C(C)NCc1ccccc1)c1ccc2c(c1)OCO2	?	-12%[8.59 µM]
CCCCCCOc1ccc(C(=N)N(CCCC)CCCC)c2ccccc12	13µM*	13µM*
O=C(c1ccc(OCCN2CCCCC2)cc1)c1c(-c2ccc(O)cc2)sc2cc(O)ccc12	14µM*	32µM*!
CCOC(=O)C1OC1C(=O)N[C@@H](CC(C)C)C(=O)NCCC(C)C (stereo partly specified)	5µM*	-4%
CC(C)(C)CC(C)(C)c1ccc(O)cc1	45µM*!	?
Cc1ccccc1	-1%	-4%
COC(=O)c1ccccc1O	-10%	-6%
Cc1cnc(SCc2ccccn2)nc1C1CCCN(C(=O)c2cc3ccccc3oc2=O)C1 (stereo unspecified)	-19%	-5%
c1ccc(CN(CCN(Cc2ccccn2)Cc2ccccn2)Cc2ccccn2)nc1	10µM*	10µM*
CC(C)C(=O)N[C@H]1CCCN1C(=O)C=Cc1ccccc1	-22%[8.59 µM]	13%[8.59 µM]
COc1ccccc1C(=O)Nc1cccc(N2CCC(NCc3cnn(-c4ccccc4)n3)CC2)c1	11µM*	?
N[C@H](C(=O)O)[C@H](O)C(=O)O	14µM*!	?
COc1cccc([C@@H]2Oc3ccc(Br)cc3C(=O)[C@@H]2OC(=O)Nc2cc(OC)c(OC)c(OC)c2)c1	5%[8.59 µM]	-10%[8.59 µM]
Clc1ccc(C[n+]2cc(-c3ccccc3)n3c2CCCCC3)c(Cl)c1	8.9µM*	?
CO[C@@H]1c2ccccc2[C@H]2C(C(=O)O)c3c(n(C)c4ccccc34)[C@H]2[C@H]1C (stereo partly specified)	29%[8.59 µM]	-22%[8.59 µM]
COc1cc(/C=C/C(=O)O[C@H]2CC[C@]34C[C@]35CC[C@]3(C)[C@@H]([C@H](C)CCC=C(C)C)CC[C@@]3(C)[C@@H]5CC[C@H]4C2(C)C)ccc1O	1%	25µM*!
Cc1ccccc1CN1[C@H](C)[C@@H](c2ccccc2)Oc2c(Cl)cccc2S1(=O)=O	18%	16%
NC[C@H](O)c1ccc(O)c(O)c1	28µM*	0%
CCCC(=O)O[C@]1(C(=O)CCl)[C@@H](C)C[C@H]2[C@@H]3CCC4=CC(=O)C=C[C@]4(C)[C@@]3(F)C(=O)C[C@@]21C	7.9µM*	?
SMILES	MARV entry inh	Lassa entry
C[C@@H]1CCCN1[C@H]1C[S+](=O)([O-])N[C@H]1COCc1ccccc1	16%	.
CC12C=C(C=CCCc3ccco3)C(C)(C1)C(CCc1ccco1)CC2=O (stereo unspecified)	-6%[8.59 µM]	9%[8.59 µM]
c1ccc2c(N3CCNCC3)cccc2c1	?	0%
C[C@H]1CC[C@H]2C(=O)O[C@H](COc3ccc(C(C)(C)C)cc3)CN2[C@H]1c1ccc(Br)cc1	-12%[8.59 µM]	.
CC(CC(C#N)(c1ccccc1)c1ccccc1)N(C)C (stereo unspecified)	32µM*	?
CC(C)c1c(O)ccc2c1CCC1[C@@](C)(CO)CCC[C@@]21C (stereo partly specified)	-8%	?
CC(CCN1CCCCc2nc(C)c(C)cc21)=NO[C@H](C)CN1CCCc2nc(C)c(C)cc21	?	-12%[8.59 µM]
COc1ccc(N2C[C@H](Cc3ccccc3)[C@@H](CC(=O)Nc3ccccc3)C2=O)cc1	-27%	.
CO/C=C(/C(=O)OC)c1ccccc1Oc1cc(Oc2ccccc2C#N)ncn1	28µM*	22µM*
CC(=O)OC[C@H]1O[C@H](C#CC(C)(C)C)C=C[C@H]1OC(C)=O	16%[8.59 µM]	20%[8.59 µM]
COc1ccc([C@]23Cc4cc(OC)c(OC)cc4[C@H](O2)c2c(cc(C)n(Cc4ccccc4)c2=O)O3)cc1	40%[8.59 µM]	40%[8.59 µM]
CC(CCN1CCCCc2nc(C)c(C)cc21)=NOC[C@@H](O)[C@H]1O[C@@H]2OC(C)(C)O[C@H]2[C@@H]1O	18%[8.59 µM]	.
CNCC[C@H](Oc1cccc2ccccc12)c1cccs1	7.9µM*	22µM*
C=C[C@@H](C[C@@H]1C=C[C@H]2C[C@H](C=C)OP(=O)(O1)O2)O[Si](C)(C)C(C)(C)C	?	-11%
C=CCOC(=O)C(C(C)=O)[C@@H](NC(=O)OC)c1cccs1 (stereo partly specified)	-6%[8.59 µM]	-15%[8.59 µM]
Nc1c(N=Nc2ccc(-c3ccc(N=Nc4cc(S(=O)(=O)O)c5ccccc5c4N)cc3)cc2)cc(S(=O)(=O)O)c2ccccc12	13µM*	0%
CCN1C(=NCc2ccc(OC)cc2)NC(c2cccc(C(F)(F)F)c2)C(C(=O)OC)=C1C (stereo unspecified)	13%[8.59 µM]	4%[8.59 µM]
CC(=O)Oc1ccc(C2(c3ccc(OC(C)=O)cc3)Oc3ccccc3NC2=O)cc1	-21%	10µM*
CCCCOc1ccc(C(=O)CCN2CCCCC2)cc1	?	-9%
COc1ccccc1C1CN(Cc2c(O)cccc2OC)Cc2ccccc2O1 (stereo unspecified)	2%	-15%
CCCCC/C=C\C/C=C\C/C=C\C/C=C\CCCCCC(=O)NCCc1ccc(O)c(O)c1	23%	-1%
CCOC(=O)CN1C(=O)[C@@]2(CC(C)=C[C@@H](COCc3ccccc3)O2)c2ccccc21	7%[8.59 µM]	.
CN1CCOC(c2ccccc2)c2ccccc2C1 (stereo unspecified)	11µM*!	?
Cc1cc(-c2ccnc(-n3ncc(C(=O)NCC4COCCO4)c3C)n2)c(C)s1 (stereo unspecified)	?	-8%
c1ccc(CCCN2CCN(CCOC(c3ccccc3)c3ccccc3)CC2)cc1	11µM*	28µM*
